Source: PubChem BioAssay (National Center for Advancing Translational Sciences (NCATS))
ATXN2 expr inh = Primary qHTS for Inhibitors of ATXN expression; 360,000 tested, 0.72% active; Potency, µM (series often up to 57 µM), actives largely listed as inhibitors; AID 1745845, 2022; HEK-293 ATXN2-luciferase reporter, luminescence, 24 h; also: nearly all actives have a fitted effect of over 55% in size
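ATXN2-luciferase reporter cells (luciferase flanked by upstream and downstream ATXN2 gene portions) were treated 24 h at 37 °C with compounds at up to 57 uM. SteadyGlo luminescence gave expression; GF-AFC fluorescence gave viability.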
TGFb inhibitor = qHTS for Inhibitors of TGF-b; HepG2 CAGA-GFP TGF-b/SMAD3 reporter, GFP fluorescence, 18 h; TGF-beta stimulated, 500 pg/mL final; Potency, µM (doses to about 46.1 µM), hits mostly inhibitors; 410,000 tested, 1.2% active; AID 588855, 2011; also: nearly all actives have a fitted effect of over 65% in size
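Read-out: total well GFP (ex488/em500-530) summed from mean per-cell fluorescence. Cells: HEPG2 CAGA-GFP, 1% FBS DMEM, 18 h at 37 degrees C with 500 pg/mL final TGF-beta. Unstimulated wells served as the full-inhibition control; stimulated DMSO wells = 0%.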
HepG2 tox-1 = qHTS for Inhibitors of TGF-b: Cytotox Counterscreen. 410,000 tested, 0.76% active. HepG2 CAGA-GFP viability, ATP luminescence, 18 h. Potency, µM (doses to about 46.1 µM), hits mostly cytotoxic
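CellTiter-Glo luminescence gave cytotoxicity after 18 hours at 37 degrees C. The cells were HepG2 CAGA-GFP in 1% FBS DMEM, stimulated with 500 pg/mL TGF-beta after compound addition. %Activity was normalised to no-cell wells (complete cell-killing) and DMSO (no toxicity), and curves were fitted and classified.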
S2 tox = Viability Counterscreen for Primary qHTS for Inhibitors of ATXN expression; S2 cells (HEK-293 line with an ATXN2-luciferase reporter) viability, CellTiter-Fluor protease fluorescence, 24 h; Potency, µM (highest dose often 56.7 µM), usual class: cytotoxic; 400,000 tested, 0.49% active; AID 651635, 2014; also: nearly all actives have a fitted effect of over 40% in size
DT40 TDP1 no CPT = qHTS for Inhibitors of human tyrosyl-DNA phosphodiesterase 1 (TDP1): qHTS in cells in absence of CPT. DT40 Tdp1-/- hTDP1 cells, no CPT, ATP luminescence, 48 h. Potency, µM (highest dose often 46.2 µM), most hits filed as inhibitors. 420,000 tested, 15% active. AID 686978, 2013; also: nearly all actives have a fitted effect of over 55% in size
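Chicken DT40 Tdp1-/- cells complemented with human TDP1, screened without camptothecin (DMSO vehicle only), 400 cells/well. Compounds pin-transferred, cells incubated at 37 °C for at least 48 hr. Growth read as ATP-dependent luminescence (CellTiter-Glo, 30 min at RT).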
TDP1 cell CPT = qHTS for Inhibitors of human tyrosyl-DNA phosphodiesterase 1 (TDP1): qHTS in cells in presence of CPT | Potency, µM (highest dose often 46.2 µM), usual class: inhibitors | chicken DT40 Tdp1-/-;hTDP1 cells + 20 nM CPT, ATP luminescence, 48 h | 420,000 tested, 12% active; also: nearly all actives have a fitted effect of over 55% in size
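Chicken DT40 Tdp1-/- cells stably complemented with human TDP1 were seeded at 400 cells/well in medium containing 20 nM camptothecin, exposed to pin-transferred compounds, and grown at 37 °C for at least 48 hr. Viability was read as ATP luminescence.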
TGFb CAGA inh = qHTS for Inhibitors of TGF-b: Confirmation of Cherry Picks; shares compounds with TGFb inhibitor; HepG2 CAGA-GFP TGF-b reporter, GFP fluorescence, 18 h; cells stimulated with TGF-beta, 500 pg/mL; Potency, µM (series often up to 46.1 µM), most hits filed as inhibitors; 1,600 tested, 63% active; AID 720534, 2013; also: nearly all actives have a fitted effect of over 65% in size
HepG2 tox-2 = qHTS for Inhibitors of TGF-b: Cytotox Counterscreen for Cherry Picks; shares compounds with TGFb inhibitor; Potency, µM (highest dose often 46.1 µM), usual class: inhibitors; 1,600 tested, 27% active; HepG2 CAGA-GFP viability, ATP luminescence, 18 h; cells stimulated with TGF-beta, 500 pg/mL; also: nearly all actives have a fitted effect of over 70% in size
TGFb CCL64 inh = qHTS for Inhibitors of TGF-b: CCL64 Cells Orthogonal Assay for Cherry Picks; shares compounds with TGFb inhibitor; CCL64 CAGA-GFP reporter, TGF-b stimulated, GFP fluorescence, 18 h; Potency, µM (titrated, usually from 46.1 µM), most hits filed as inhibitors; 1,600 tested, 41% active; AID 720536, 2013; also: nearly all actives have a fitted effect of over 65% in size
TGFb COP inh = qHTS for Inhibitors of TGF-b: Hit Validation in HepG2 Cells using COP promoter | shares compounds with TGFb inhibitor | HepG2 COP-GFP TGF-b reporter, GFP fluorescence, 18 h; cells stimulated by added recombinant TGF-beta | Potency, µM (titrated, usually from 46.1 µM), most hits filed as inhibitors | 1,600 tested, 3% active; also: nearly all actives have a fitted effect of over 70% in size
Each line names hits and unclear results; the compound was inactive in the other large screens (follow-up assays come after a bar, where shown). This is a sample that favours compounds with a hit; in the whole collection about 17% have one here. Calls follow the shape of the dose curve; as a rule, active = well fitted curve in the direction sought with a large enough effect; inconclusive = small, poorly fitted or top-dose-only effect, or another doubt; inactive = no such curve, though single readings can be large; an effect the other way counts as inactive or inconclusive.

COCCCNC(=O)Cn1cnc2sc(C)c(S(=O)(=O)N3CCC(C)CC3)c2c1=O	none
O=C(/C=C/c1ccccc1)CCN1CCOCC1	ATXN2 expr inh inconclusive, TGFb inhibitor 7.1µM, HepG2 tox-1 10µM, S2 tox inconclusive, DT40 TDP1 no CPT 1.5µM, TDP1 cell CPT 0.92µM | TGFb CAGA inh 2.6µM | HepG2 tox-2 7.3µM | TGFb CCL64 inh 10µM | TGFb COP inh inconclusive
Cc1cc(C)nc(S/C=C/C(=O)c2ccccc2F)n1	TGFb inhibitor 3.5µM, DT40 TDP1 no CPT 3.7µM, TDP1 cell CPT 2.1µM | TGFb CAGA inh 1.8µM | HepG2 tox-2 21µM | TGFb CCL64 inh 6.5µM | TGFb COP inh inconclusive
COc1ccc(-c2noc(CN3CCN(c4ccccc4)CC3)n2)cc1	TDP1 cell CPT inconclusive
Cc1ccc(S(=O)(=O)c2ccc([N+](=O)[O-])cn2)cc1	ATXN2 expr inh inconclusive, TGFb inhibitor 2.8µM, HepG2 tox-1 7.1µM, DT40 TDP1 no CPT 0.52µM, TDP1 cell CPT 0.46µM (no result: S2 tox) | TGFb CAGA inh 3.3µM | HepG2 tox-2 2.9µM | TGFb CCL64 inh 3.3µM | TGFb COP inh 5.2µM
CCN(C(=O)c1cc2c(C)nc3ccccc3c2o1)c1cc(Cl)ccc1OC	ATXN2 expr inh inconclusive, TGFb inhibitor 10µM, DT40 TDP1 no CPT 4.6µM, TDP1 cell CPT 5.2µM | TGFb CAGA inh inconclusive | HepG2 tox-2 inactive | TGFb CCL64 inh inconclusive | TGFb COP inh inactive
COc1ccc(CN2CCC[C@]3(N[C@H](c4ccc(OC)cc4)[C@@H]4C(=O)N(C)C(=O)[C@@H]43)C2=O)cc1	none
O=C(Nc1ccccc1)Nc1nnc(CSCc2ccccc2Cl)s1	ATXN2 expr inh inconclusive, TGFb inhibitor 7.9µM, S2 tox inconclusive, DT40 TDP1 no CPT inconclusive, TDP1 cell CPT 21µM | TGFb CAGA inh inconclusive | HepG2 tox-2 inactive | TGFb CCL64 inh inconclusive | TGFb COP inh inactive
COc1ccc(NS(=O)(=O)c2ccc(N3CCOCC3)c(NC(=O)c3ccccc3Cl)c2)cc1	DT40 TDP1 no CPT inconclusive
COc1ccc(-c2noc(N3CCC(C(=O)Nc4ccc(OC)cc4OC)CC3)n2)cc1	S2 tox inconclusive, DT40 TDP1 no CPT inconclusive, TDP1 cell CPT inconclusive
COc1cccc(/C=N/NC(=O)c2ccncc2)c1OC(=O)c1ccc(Br)cc1	ATXN2 expr inh inconclusive, TGFb inhibitor inconclusive, S2 tox inconclusive, DT40 TDP1 no CPT inconclusive, TDP1 cell CPT inconclusive | TGFb CAGA inh inconclusive | HepG2 tox-2 inactive | TGFb CCL64 inh inconclusive | TGFb COP inh inactive
O=C(CSc1nc(N2CCCCC2)nc(N2CCCCC2)n1)N1CCN(c2ccccc2)CC1	TGFb inhibitor 6.3µM, DT40 TDP1 no CPT 16µM, TDP1 cell CPT 23µM | TGFb CAGA inh 16µM | HepG2 tox-2 inactive | TGFb CCL64 inh inconclusive | TGFb COP inh inactive
OCC1OCOC2C(CO)OCOC12 (centres undefined)	none
CCOC(=O)N1CCN(Cc2ccc(O)c3ncccc23)CC1	TGFb inhibitor 7.1µM, S2 tox inconclusive, DT40 TDP1 no CPT 0.65µM, TDP1 cell CPT 0.58µM | TGFb CAGA inh inconclusive | HepG2 tox-2 inconclusive | TGFb CCL64 inh 5.8µM | TGFb COP inh inactive
c1ccc(Cn2nnc(CNc3ccccc3)c2-c2c(CNc3ccccc3)nnn2Cc2ccccc2)cc1	ATXN2 expr inh inconclusive, DT40 TDP1 no CPT inconclusive, TDP1 cell CPT inconclusive
O=[N+]([O-])c1ccc(S(=O)(=O)c2ccccc2)nc1	TGFb inhibitor 2.5µM, HepG2 tox-1 14µM, DT40 TDP1 no CPT 0.92µM, TDP1 cell CPT 0.52µM (no result: ATXN2 expr inh, S2 tox) | TGFb CAGA inh 4.1µM | HepG2 tox-2 5.8µM | TGFb CCL64 inh 3.3µM | TGFb COP inh 8.2µM
COc1ccc(C)cc1NC(=O)c1ccccc1NS(=O)(=O)c1ccc(Cl)s1	TGFb inhibitor 5µM, DT40 TDP1 no CPT 6.5µM, TDP1 cell CPT 8.2µM (no result: ATXN2 expr inh) | TGFb CAGA inh 12µM | HepG2 tox-2 inconclusive | TGFb CCL64 inh 6.5µM | TGFb COP inh inactive
COc1ccc(OCC(=O)N2CCCC(Nc3ccc(C)c(C)c3)C2)cc1 (centres undefined)	none (no result: ATXN2 expr inh)
Cc1cccc(N2CCN(CC(O)COc3ccc4ccccc4c3)CC2)c1 (centres undefined)	DT40 TDP1 no CPT inconclusive
Fc1cccc(Cc2c(-c3ccco3)nc3c4ccccc4ccn23)c1	TGFb inhibitor 10µM, HepG2 tox-1 11µM, DT40 TDP1 no CPT 6.5µM, TDP1 cell CPT 6.5µM | TGFb CAGA inh 18µM | HepG2 tox-2 inconclusive | TGFb CCL64 inh 16µM | TGFb COP inh inactive
COc1cc(C(=O)c2cocc2C(=O)c2ccc3c(c2)OCO3)cc(OC)c1OC	TGFb inhibitor inconclusive, DT40 TDP1 no CPT 0.73µM, TDP1 cell CPT 0.73µM | TGFb CAGA inh inactive | HepG2 tox-2 inactive | TGFb CCL64 inh inactive | TGFb COP inh inactive
CN(CC(=O)N1CCN(Cc2ccccc2)CC1)C(=O)Cc1cccc2ccccc12	TGFb inhibitor 14µM, S2 tox inconclusive, DT40 TDP1 no CPT 13µM, TDP1 cell CPT 13µM | TGFb CAGA inh inconclusive | HepG2 tox-2 inactive | TGFb CCL64 inh inactive | TGFb COP inh inactive
CCOCCCN1C(=O)CN(C2CCCCCC2)C(=O)C1c1ccc(OCC)c(OC)c1 (centres undefined)	none (no result: ATXN2 expr inh, S2 tox)
N#Cc1ccc(C2=CC(=O)C[C@H](c3ccc(F)cc3)C2)cc1	TDP1 cell CPT inconclusive
O=C1C=C(NC2=CC3OC(c4ccccc4)OCC3OC2=O)CCC1 (centres undefined)	TGFb inhibitor 10µM, S2 tox inconclusive, DT40 TDP1 no CPT 9.2µM, TDP1 cell CPT 8.2µM | TGFb CAGA inh 10µM | HepG2 tox-2 inconclusive | TGFb CCL64 inh 13µM | TGFb COP inh inactive
